Measured values as given in PubChem BioAssay AID449762 (Southern Research Specialized Biocontainment Screening …, 2010).
Hit rate of the full screen: of about 330,000 compounds, about 1,900 (0.58%) were called active. Inconclusive results (about 4%) are left out. Not all results are given here. Results with a measured potency or affinity are listed apart. Unmarked numbers belong to inactive results. No stated cut-off is given here; in the data, inconclusive means inhibition above about 70% without an active follow-up result; inactive means below that.

Experiment: M. tuberculosis growth inhibition, HTS (AID 449762);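 further: bacterial growth assessed after seven days of incubation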
Conditions: M. tuberculosis H37Rv growth inhibition, 7H9 media; at 25 µM; active compounds read high

Row | SMILES | inhibition [%]
1 | COCCN(C(=O)COC(=O)CCc1ccc(OC)cc1)c1c(N)n(Cc2ccccc2)c(=O)[nH]c1=O | -4.28
2 | CCCNC(=O)c1ccc2c(=O)n(Cc3ccco3)c(=S)[nH]c2c1 | 4.3
3 | Cc1ncoc1C(=O)N1CCCC(C(=O)c2ccc(-c3ccccc3)c(F)c2)C1 (centres undefined) | 10.4
4 | COc1ccc2cc(C(=O)C3CCCN(C(=O)c4cncs4)C3)ccc2c1 (centres undefined) | 0.43
5 | Cc1ccc(NC(=O)NCc2ccncc2)cc1Cl | 4.38
6 | Cc1cc(C)c(NC(=O)CN(C)CC(=O)Nc2cccc(S(=O)(=O)N(C)c3ccccc3)c2)c(C)c1 | 1.14
7 | CN(CC(=O)Nc1ccccc1Cl)C(=O)CSc1ncc(C(F)(F)F)cc1Cl | 3.84
8 | Cc1cc(Cl)ccc1NC(=O)COC(=O)c1cc([N+](=O)[O-])ccc1N1CCOCC1 | -0.98
9 | N#CCCn1cc(C(=O)NCc2ccccc2)c(-c2ccc3c(c2)OCCO3)n1 | -3.92
10 | CN(C)S(=O)(=O)c1ccc(C(=O)Nc2nnc(-c3ccco3)o2)cc1 | 70.1
11 | CCN(c1ccccc1)S(=O)(=O)c1ccc(C(=O)Nc2nnc(-c3ccco3)o2)cc1 | 12.1
12 | O=C(NCCNC(=O)c1ccc(Cl)cc1Cl)c1ccco1 | 2.57
13 | O=C(O)c1cnn2cc(-c3[nH]ncc3[N+](=O)[O-])cnc12 | 0.22
14 | Cc1cccc(N2CC(C(=O)Nc3nccs3)CC2=O)c1C (centres undefined) | 4.15
15 | CCOC(=O)C1(Cc2ccc(Cl)cc2)CCN(C(=O)c2cnc(C)cn2)CC1 | -0.58
16 | CSc1ccc(CNC(=O)C2CCC(=O)N(Cc3cccc(F)c3)C2)cc1 (centres undefined) | -1.72
17 | Cn1cc(CNC(=O)C2CCC(=O)N(Cc3cccc(C(F)(F)F)c3)C2)cn1 (centres undefined) | -6.46
18 | Cc1ccc2nc(NCc3ccccc3)c(C=O)c(=O)n2c1 | 2.81
19 | C[C@H](NC(=O)NCc1ccc(F)cc1)C(=O)O | -0.83
20 | COc1ccc(C(=O)n2c(N)nc3ccccc32)cc1OC | 44.1

Row | SMILES | inhibition [%]
21 | Nc1nc2ccccc2n1C(=O)c1cccs1 | 10.2
22 | c1cc2c3c(cccc3c1)C(N1CCOCC1)=N2 | -3.61
23 | c1cc2c3c(cccc3c1)C(N1CCCCC1)=N2 | -4.9
24 | Cc1cc(NC(=O)CSc2cn(CCNC(=O)c3ccc(Cl)cc3)c3ccccc23)no1 | -7.12
25 | O=[N+]([O-])c1ccc(-c2nc(NCC3CCCO3)c3ccccc3n2)cc1 (centres undefined) | 2.21
26 | c1cncc(-c2nc(NCC3CCCO3)c3ccccc3n2)c1 (centres undefined) | 6.22
27 | C=CCN1C(=O)C(CC(=O)Nc2ccc(OC)cc2)N(Cc2ccco2)C1=S (centres undefined) | -5.03
28 | O=C(O)CCNS(=O)(=O)c1ccccc1C(F)(F)F | -11.5
29 | c1ccc(NCCCNc2ccccc2)cc1 | 2.48
30 | COc1cc(CNc2ncn[nH]2)cc(Br)c1OC | -1.3
31 | Cc1c(OCc2ccccc2)c(=O)ccn1Cc1ccccc1 | 18
32 | Cc1ccc(Cn2ccc(=O)c(OCc3ccccc3)c2C)cc1 | -1.87
33 | CC1(CCc2ccccc2)NC(=O)N(CC(=O)N2CC(=O)Nc3ccccc32)C1=O (centres undefined) | -6.43
34 | Cc1cc(NC(=O)Cn2cnc3sccc3c2=O)no1 | -4.01
35 | O=C(O)c1ccccc1C(=O)N1N=C(c2ccccc2)CC1c1ccccc1O (centres undefined) | 0.11
36 | C=CCSc1nnc(COc2ccc(=O)n(-c3ccccc3)n2)n1CC | 1.1
37 | CCC(=O)Nc1nc2nc(C)cc(=O)n2[nH]1 | -0.66
38 | Cc1cc(=O)n2[nH]c(NCc3c(F)cccc3Cl)nc2n1 | 11.1
39 | Cc1ccc2nc(Nc3ccc(Cl)cc3)c3nncn3c2c1 | 7.65
40 | COc1ccc(CN2CC[C@H]3C=CC[C@@H](C(=O)NCCc4ccccc4)[C@H]3C2=O)cc1OC | -2.75

Row | SMILES | inhibition [%]
41 | O=C(NCCc1ccccc1)[C@@H]1CC=C[C@@H]2CCN(Cc3ccccc3)C(=O)[C@@H]21 | 1.96
42 | CCN(CC)C(=S)SCC(=O)c1ccccc1 | 3.47
43 | C=C(Cl)CSC(=S)N(CC)CC | 14
44 | CCOC(=O)C1CCN(C(=O)CCc2nnc3ccc(N4CCC(C)CC4)nn23)CC1 | 1.94
45 | CCC(C)(C)NC(=O)C(C)OC(=O)c1nsc(Cl)c1Cl (centres undefined) | -2.01
46 | O=C(N/N=C/c1ccco1)c1cc(-c2ccc3ccccc3c2)n[nH]1 | 14.2
47 | Cc1ccc(-c2cc(C(=O)N/N=C/c3ccco3)[nH]n2)cc1 | -2.14
48 | CN(C)C(CNC(=O)c1coc2ccccc2c1=O)c1ccccc1 (centres undefined) | 8.82
49 | COC(=O)C1=C(c2ccc(OCc3ccccc3)cc2)C[C@@H]2CC[C@H]1N2C(=O)NCCCc1ccccc1 | -6.15
50 | COC(=O)C1=C(c2ccc(OCc3ccccc3)cc2)C[C@@H]2CC[C@H]1N2C(=O)NCc1ccccc1 | -9.3
51 | COc1ccc(CNC(=O)c2ccc(S(=O)(=O)NCc3ccco3)cc2)cc1 | 9.2
52 | CCN(CC)C(=O)Cc1c(OC)ccc2cc(Br)ccc12 | -2.55
53 | COc1ccc2cc(Br)ccc2c1CC(=O)N(C)C | 8.82
54 | O=C(Nc1ccccc1C(F)(F)F)c1ccc2nccnc2c1 | -5.96
55 | Brc1ccc(/C=N/Nc2nncc(-c3ccccc3)n2)o1 | -1.56
56 | CC(=O)c1ccc(N2CCN(C(=O)C3CCN(S(=O)(=O)Cc4ccccc4)CC3)CC2)cc1 | -3.28
57 | Cc1ccc(C(=O)Nc2cccc(C(F)(F)F)c2)cc1Nc1cnccn1 | 0.61
58 | Cc1ccc(C(=O)Nc2cccc(C(F)(F)F)c2)cc1NC(=O)c1[nH]cnc1C(N)=O | 1.02
59 | COc1ccc(CN(Cc2ccccn2)S(=O)(=O)c2ccc(-n3cnnn3)c(OC)c2)cc1 | -8.37
